From PubChem BioAssay (NCATS)
Records with an inconclusive call do not appear. A call without a number means that no potency is given here. The source made the active and inactive calls. Calls follow the shape of the dose curve; as a rule, active = well fitted inhibition curve with a large enough effect; inconclusive = small, poorly fitted or top-dose-only effect; inactive = flat fitted curve, though single readings scatter.

Test: P-glycoprotein substrates identified in KB-8-5-11 adenocarcinoma cell line, qHTS therapeutic library screen (AID 1346987); also: nearly all actives have a fitted effect of over 65% in size
Conditions: KB-8-5-11 (P-gp overexpressing) viability, CellTiter-Glo, 72 h; series mostly up to 44.5 µM
Summary of the method: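 In this qHTS, P-gp-rich KB-8-5-11 cells received library compounds across a concentration range. Viability was quantified by luminescence after 72 h at 37 degree C.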
Potency is read from the fitted curve at half-maximal effect.

| SMILES | Potency | activity change, negative = cytotoxicity |
| --- | --- | --- |
| C=C1C[C@]23C[C@H]1[C@@H](O)C[C@H]2[C@@]12C=C[C@H](O)[C@@](C)(C(=O)O1)[C@H]2[C@@H]3C(=O)O | inactive | – |
| COc1cc(C2Oc3c(OC)cc(CCCO)cc3C2CO)ccc1O[C@H]1O[C@H](C)[C@@H](O)[C@H](O)[C@@H]1O (stereo partly drawn) | inactive | – |
| COc1c2c(c(C)c3c1C(=O)OC3)OC1(C)CC(O)C34OC(OC)(CC(OC(C)=O)C3(C)C1C2)OC4(C)C (stereo not drawn) | inactive | – |
| C=CC(=O)Nc1cccc(CN2C(=O)N(c3c(Cl)c(OC)cc(OC)c3Cl)Cc3cnc(NCCCCN(CC)CC)nc32)c1 | inactive | – |
| CC(C)[C@@H]1C(=O)N(S(C)(=O)=O)[C@@H]2CCN(C(=O)/C=C/CN3CCCCC3)[C@H]21 | inactive | – |
| COC1CC(O[C@H]2CC[C@@]3(C)C(CCC4C3[C@H](OC(C)=O)[C@@H](OC(=O)/C=C/c3ccccc3)[C@]3(C)C(C(C)=O)CC[C@]43O)C2)OC(C)C1OC1CC(OC)C(OC2CC(OC)C(OC3OC(C)C(OC4OC(CO)C(O)C(O)C4O)C(OC)C3O)C(C)O2)C(C)O1 (stereo partly drawn) | – | -0.0477% [at 9.29 µM] (inactive) |
| C[C@@H](Oc1cc(-n2cnc3ccc(OC4CCN(C)CC4)cc32)sc1C(N)=O)c1ccccc1C(F)(F)F | 206 nM (active) | – |
| C/C=C1\[C@H](O[C@@H]2O[C@H](CO)[C@@H](O)[C@H](O)[C@H]2O)OC=C2C(=O)OCCc3ccc(O)c(c3)Oc3ccc(cc3)CCOC(=O)C[C@H]21 | inactive | – |
| COC(=O)CCC(=O)OC[C@]1(C)CCC[C@@]2(C)C3CC[C@]4(C)C=CC3(CCC12)C4 (stereo partly drawn) | inactive | – |
| CC1CCC2(OC1)OC1CC3C4CC=C5CC(O)CC(O[C@@H]6OC[C@@H](O)[C@H](O)[C@H]6O)C5(C)C4CCC3(C)C1(O)C2C (stereo partly drawn) | inactive | – |
| Cc1cc(C(=O)N2CCCCc3ccccc32)ccc1CNC(=O)N1CCC[C@H]1C(=O)N(C)C | inactive | – |
| CCO[C@@H]1OC(=O)C[C@@H]1NC(=O)[C@@H]1CCCN1C(=O)[C@@H](NC(=O)c1ccc(N)c(Cl)c1)C(C)(C)C | inactive | – |
| CC(C)=CCC[C@](C)(O)[C@H]1CC[C@]2(C)[C@@H]1[C@H](O)CC1[C@@]3(C)CC[C@H](O)C(C)(C)[C@@H]3[C@@H](O[C@@H]3O[C@H](CO)[C@@H](O)[C@H](O)[C@H]3O[C@@H]3O[C@H](CO)[C@@H](O)[C@H](O)[C@H]3O)C[C@]12C (stereo partly drawn) | inactive | – |
| NC(=O)c1cccc2cn(-c3ccc(C4CCCNC4)cc3)nc12 (stereo not drawn) | inactive | – |
| CC12CCC(OC3OC(CO)C(O)C(OC4OC(CO)C(O)C(O)C4O)C3O)CC1=CCC1C2CCC2(C)/C(=C3/COC(=O)C3)CCC12O (stereo not drawn) | inactive | – |
| Cc1cc(NC(=O)Nc2ccc(F)c(F)c2)n(-c2ccccc2)n1 | inactive | – |
| COc1cc(-c2ncn(/C=C\C(=O)OC(C)C)n2)cc(C(F)(F)F)c1 | 259 nM (active) | – |
| CC1=CC(=O)[C@]2(O[C@@H]3O[C@@H](C)[C@H](O)[C@@H](O)[C@H]3OC(=O)/C=C/c3ccccc3)C=CO[C@@H](O[C@@H]3O[C@H](CO)[C@@H](O)[C@H](O)[C@H]3O)[C@H]12 | inactive | – |
| C=C(C)C1CC[C@]2(C(=O)O)CC[C@]3(C(=O)O)[C@H](CCC4[C@@]5(C)CC[C@H](O)C(C)(C)C5CC[C@]43C)C12 (stereo partly drawn) | inactive | – |
| C=CC(C)(O)CC[C@H]1C(=C)CCC2[C@](C)(C(=O)O)CCC[C@@]21C (stereo partly drawn) | inactive | – |
| CCCC(=O)O[C@@H]1[C@@H]2[C@@H](OC(C)=O)[C@]3(C)C(=O)[C@H]4[C@@H](OC(C)=O)C(C)(C)C[C@H]4[C@]3(C)C(=O)[C@@]2(OC(C)=O)C[C@@H]1C | inactive | – |
| COc1ccc(-c2cnc(-c3cccc4c3-c3ccccc3C4=O)o2)cc1 | 89.3 nM (active) | – |
| OCCc1ccc(O[C@@H]2O[C@H](CO)[C@@H](O)[C@H](O)[C@H]2O)cc1 | inactive | – |
| Cc1nc([C@](C)(O)CO)sc1-c1cnc(N)c(O[C@H](C)c2cc(F)ccc2-n2nccn2)c1 | 11600 nM (active) | – |
| CC1(C)CCCC2(C)C1CC=C1C(=O)OC(O)C12O (stereo not drawn) | inactive | – |
| Cc1cc2c(c(=O)[nH]1)OC(C(O)CC(C)C)O2 (stereo not drawn) | inactive | – |
| C[C@@H]1C[C@@H]([C@@H](O)C(C)(C)O)O[C@H]2C[C@@]3(C)C(=C12)C[C@H](O)[C@H]1[C@@]2(C)CCC(=O)C(C)(C)C2CC[C@@]13C (stereo partly drawn) | inactive | – |
| C[C@H](C/C=C/C(C)(C)O)[C@H]1CC[C@@]2(C)[C@@H]3[C@@H](O[C@@H]4O[C@H](CO)[C@@H](O)[C@H](O)[C@H]4O)C=C4C(CC[C@H](O)C4(C)C)[C@]3(C=O)CC[C@]12C (stereo partly drawn) | inactive | – |
